HttQ103 aggreg: mutant huntingtin aggregation inhibition; PC12 HttQ103-GFP aggregates, Acumen cytometry, 40 h; Potency, µM (series often up to 46.1 µM), inactives show top-dose activity change, negative = inhibition, hits mostly inhibitors; 220,000 compounds, 1.1% hits; further: on the % scale 0 is the no-effect control and ±100 the full control effect; nearly all actives have a fitted effect of over 60% in size
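Quantitative HTS on tebufenozide-induced (100 nM) PC12 cells stably expressing polyQ103 Huntingtin exon 1–GFP. Reduction of bright GFP aggregates, detected by laser scanning cytometry after lysis, identified actives across the titration.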
HTT ATP protect: cytoprotection in Huntington HTT-Q103 PC12 cell model; PC12 HTT-Q103 induced, cytoprotection, ATP luminescence, 40 h; Potency, µM (highest dose often 56.4 µM), for inactives: cytoprotection (ATP increase), usual class: activators; 230,000 compounds, 0.14% hits; further: % of control where 0% means no effect; nearly all actives have a fitted effect of over 45% in size
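ATP quantification (ATPlite) reports survival of PC12 cells in which tebufenozide, 100 nM final, switches on Htt exon 1 with 103 glutamines linked to GFP; compounds are titrated.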
ERK EGF block: inhibitors of EGF-stimulated ERK signaling pathway | Potency, µM (doses to about 11.5 µM), without a hit: top-dose activity change, negative = inhibition, actives largely listed as inhibitors | 130,000 compounds, 0.41% hits | HEK293-V1b, EGF-stimulated phospho-ERK AlphaScreen;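 further: plate controls were stimulated vehicle wells for no effect and unstimulated vehicle basal for full effect; nearly all actives have a fitted effect of over 55% in size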
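V1b-HEK293, 1% FBS o/n; cpd 30 min 37C; EGF 25 nM final, 5 min; lyse 10 min; AlphaScreen beads 5 h RT. Normalized DMSO basal vs EGF max; Hill AC50.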
Active calls of the source: *; [ ] = dose if it differs, or a comment. In the library only some 1.4% were active in any assay of this set; here they are far more common. The call rests on the fitted dose curve; in most records, active means well fitted curve in the direction sought with a large enough effect; inconclusive means small, poorly fitted or top-dose-only effect, or another doubt; inactive means no such curve, though single readings can be large; an effect the other way counts as inactive or inconclusive. Potency means the concentration at half of the fitted maximal effect.

How did CC1(C)CC(=O)C=C(NCCN2CCN(C(=O)Nc3ccccc3)CC2)C1 do in these assays?
HttQ103 aggreg: 5.6µM*; HTT ATP protect: 7%[10 µM]

Results for COC(=O)c1[nH]c2ccc(C)cc2c1NC(=O)CN1CCN(c2ccccc2)CC1 ?
HttQ103 aggreg: inconclusive; HTT ATP protect: -76%[0.074 µM]

What do the screens show for `Cc1ccc2ncnc(Nc3cccc(C(=O)O)c3)c2c1`?
HttQ103 aggreg: -7%; HTT ATP protect: -62%; ERK EGF block: -3%[57.5 µM]

How did CC(=O)Oc1cc(OC(C)=O)c2c(=O)cc(-c3ccc(OC(C)=O)c(OC(C)=O)c3)oc2c1 do in these assays?
HTT ATP protect: 5%[1.9 µM]; ERK EGF block: 9%

What do the screens show for `Cc1ccc(-c2n[nH]c(=S)n2/N=C/C=C\c2ccccc2[N+](=O)[O-])cc1`?
HttQ103 aggreg: 26%; HTT ATP protect: 28%

How did Fc1ccccc1COc1cccc(/C=N/n2cnnc2)c1 do in these assays?
HttQ103 aggreg: inconclusive; HTT ATP protect: -14%

Results for C=C1CC[C@@H]2O[C@]2(C)CC[C@@H]2[C@H]1CC2(C)C ?
HTT ATP protect: 6%

What do the screens show for `N#C/C(=C(/O)c1ccc(-c2cccc([N+](=O)[O-])c2)o1)c1nc2ccccc2s1`?
HttQ103 aggreg: 11µM*; HTT ATP protect: -136%; ERK EGF block: 0%

How did N#Cc1c(Cl)nsc1NC(=O)c1ccccc1 do in these assays?
HttQ103 aggreg: 4µM*; HTT ATP protect: -108%; ERK EGF block: -4%

Results for CCOc1ccc(NC(=O)c2ccccc2NS(=O)(=O)c2ccc(F)cc2)c([N+](=O)[O-])c1 ?
HttQ103 aggreg: 11µM*; HTT ATP protect: 6%[10 µM]; ERK EGF block: 13%

What do the screens show for `CCCNC(=O)OC[C@@H]1O[C@H](CCO/N=C\C[C@H]2C=C[C@H](OC(C)=O)[C@@H](COC(C)=O)O2)C=C[C@@H]1Oc1ccc(OC)cc1`?
HTT ATP protect: -5%[10 µM]

Results for CC(C)(c1cc(Br)c(OCC(Br)CBr)c(Br)c1)c1cc(Br)c(OCC(Br)CBr)c(Br)c1 (configuration not stated) ?
HTT ATP protect: -9%

Results for CCS(=O)(=O)c1ccc(-c2csc(-c3ccccc3)n2)c(Cl)c1Cl ?
HttQ103 aggreg: 11µM*; HTT ATP protect: -2%[10 µM]

What do the screens show for `CN(C1CCS(=O)(=O)C1)S(=O)(=O)c1ccccc1` (configuration not stated)?
HttQ103 aggreg: -21%[9.22 µM]; HTT ATP protect: -10%[10 µM]; ERK EGF block: -2%

How did O=C(c1ccco1)N1CCC2(CCN(Cc3cc(C(F)(F)F)cc(C(F)(F)F)c3)CC2)CC1 do in these assays?
HTT ATP protect: 7%; ERK EGF block: 1%

Results for Cc1c(C(=O)N2CCOCC2)oc2ccc(S(=O)(=O)N3CCCCCC3)cc12 ?
HttQ103 aggreg: 16%; HTT ATP protect: -17%

What do the screens show for `COc1ccc(Oc2ccc(/C=C/C(=O)c3ccc(O)cc3)cc2[N+](=O)[O-])cc1`?
HttQ103 aggreg: 13µM*; ERK EGF block: inconclusive

What do the screens show for `CN1[C@@H]2CC[C@H]1CC(OC(=O)[C@@H](O)c1ccccc1)C2` (some centres not stated)?
HttQ103 aggreg: 14%; HTT ATP protect: inconclusive

How did CC(=O)O[C@H]1C(=O)[C@@]2(C)[C@H]([C@H](OC(=O)c3ccccc3)[C@]3(O)C[C@H](OC(=O)[C@H](O)[C@@H](NC(=O)c4ccccc4)c4ccccc4)C(C)=C1C3(C)C)[C@]1(OC(C)=O)CO[C@@H]1C[C@@H]2O do in these assays?
HttQ103 aggreg: 1%; HTT ATP protect: -62%; ERK EGF block: -13%

How did COc1cccc(Nc2ncc3nc(-c4ccccc4)c(=O)n(Cc4cccs4)c3n2)c1 do in these assays?
HTT ATP protect: -60%

Results for CCCCc1c(O)c2ccccc2n(CCCC)c1=O ?
HttQ103 aggreg: -27%; ERK EGF block: 6%

What do the screens show for `C/C(=N\Nc1cc(C)nc(-c2ccccc2O)n1)c1ccccc1`?
ERK EGF block: 32%

What do the screens show for `O=C(NCc1ccccn1)c1ccc(=O)oc1`?
HttQ103 aggreg: 2.8µM*; HTT ATP protect: -79%[10 µM]

How did COc1cc(CC(=O)Nc2ccccc2N2CCOCC2)cc(OC)c1OC do in these assays?
HttQ103 aggreg: 2%; HTT ATP protect: -33%; ERK EGF block: 32%

What do the screens show for `CCOC(=O)c1cccc(Nc2ncnc3ccc(C)cc23)c1`?
HttQ103 aggreg: -6%; HTT ATP protect: -18%

Results for Nc1c(S(=O)(=O)O)cc(Nc2ccc(Nc3nc(Cl)nc(Nc4ccc(S(=O)(=O)O)cc4)n3)c(S(=O)(=O)O)c2)c2c1C(=O)c1ccccc1C2=O ?
HTT ATP protect: -14%[1.9 µM]; ERK EGF block: 25µM*
